# Assays:
# Conditions in all cases: concentration: 1 μM, replicates: in singlicate; n = 1
# LOK = test system: T1, LOK
# T1 construct: gene STK10
# LRRK2 = test system: LRRK2
# LTK = test system: LTK
# LYN = test system: LYN
# LZK = test system: T2, LZK
# T2 construct: gene MAP3K13
# MAK = test system: MAK
# MAP3K15 = test system: MAP3K15
# MAP3K1 = test system: MAP3K1
# MAP3K2 = test system: MAP3K2
# MAP3K3 = test system: MAP3K3
# MAP3K4 = test system: MAP3K4
# MAP4K2 = test system: MAP4K2
# MAP4K3 = test system: MAP4K3
# MAP4K4 = test system: MAP4K4
# MAP4K5 = test system: MAP4K5
# MAPKAPK2 = test system: MAPKAPK2
# MAPKAPK5 = test system: MAPKAPK5
# MARK1 = test system: MARK1
# MARK2 = test system: MARK2
# MARK3 = test system: MARK3
# 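Note: KINOMEscan kinase panel screen.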
SMILES,%Inh (LOK) [%],%Inh (LRRK2) [%],%Inh (LTK) [%],%Inh (LYN) [%],%Inh (LZK) [%],%Inh (MAK) [%],%Inh (MAP3K15) [%],%Inh (MAP3K1) [%],%Inh (MAP3K2) [%],%Inh (MAP3K3) [%],%Inh (MAP3K4) [%],%Inh (MAP4K2) [%],%Inh (MAP4K3) [%],%Inh (MAP4K4) [%],%Inh (MAP4K5) [%],%Inh (MAPKAPK2) [%],%Inh (MAPKAPK5) [%],%Inh (MARK1) [%],%Inh (MARK2) [%],%Inh (MARK3) [%]
OCCCNc1nccc(-c2c(-c3cccc(C(F)(F)F)c3)nn3cc(C(F)(F)F)ccc23)n1 [GW630813],0,0,4,0,43,16,0,0,0,0,4,0,0,6,2,7,0,0,0,0
COc1ccc(Nc2nccc(N3CCC(NS(=O)(=O)c4ccc(NC(C)=O)cc4)C3)n2)cc1 (stereo not drawn) [GSK1379729],14,28,8,3,0,30,11,15,0,0,13,2,11,21,15,49,1,0,0,0
Nc1ncnc2c1ncn2-c1cccc(F)c1 [SKF-97560],0,31,0,0,13,0,0,16,3,5,16,38,0,0,0,0,39,0,0,0
O=C(Nc1ccc2c(c1)OCO2)NC1CCN(c2ccnc(NCc3ccc(F)cc3)n2)CC1 [GSK1379859],0,0,1,4,0,79,0,8,0,0,0,0,0,3,0,13,0,8,0,0
COc1ccc(-n2cnc3c(N)ncnc32)cc1 [SKF-97236],0,17,20,0,0,0,13,9,8,8,0,22,0,17,19,15,0,15,0,0
Cc1cc(Nc2nc(-c3cccc(C)n3)nc3ccccc23)ccn1 [GW872411],0,0,0,0,0,0,0,0,0,0,0,0,12,0,0,0,0,21,13,22
CN1C(=O)C(Nc2cc(Cl)c(O)c(Cl)c2)=C(c2ccc(Cl)cc2)C1=O [SB-404321],0,0,0,24,6,0,0,0,0,0,0,0,0,0,0,89,0,0,10,0
COc1ccc(-c2cc3c(C)nc(N)nc3n([C@H]3CC[C@H](O)CC3)c2=O)cn1,0,0,0,0,0,0,0,0,0,0,0,0,3,0,0,0,0,0,0,0
CCc1ccc(-c2ccc3c(c2)-c2nn(C)cc2S(=O)(=O)N3C)cc1,2,0,0,0,0,0,0,0,0,0,1,0,0,19,22,0,0,24,0,0
COc1cccc(-n2cnc3c(N)ncnc32)c1 [SKF-97416],4,63,0,8,33,10,22,29,35,22,31,33,0,0,0,0,1,0,13,37
CCC(=O)c1c(-c2ccccc2)c2cc(Cl)ccc2c(=O)n1Cc1ccc(C(=O)O)cc1,0,0,0,0,0,4,0,0,0,0,0,12,0,0,0,0,17,0,3,0
COc1cc2ncn(-c3cc(OCc4ccc(S(C)(=O)=O)cc4)c(C(N)=O)s3)c2cc1OC [GW869979],20,29,0,26,3,0,0,8,9,0,0,26,0,0,0,0,31,0,10,0
CN1C(=O)C(Nc2ccccc2)=C(c2ccccc2)C1=O [SB-300079],0,0,0,0,0,0,0,0,21,0,0,0,0,0,0,0,0,10,0,23
COc1cc2ncn(-c3cc(OCCCc4ccccc4)c(C(N)=O)s3)c2cc1OC [GSK205189],40,5,0,0,0,4,0,22,0,0,16,0,0,14,39,7,0,0,0,0
CCC(=O)c1c(-c2ccccc2)c2cc(Cl)ccc2c(=O)n1Cc1cc(S(C)(=O)=O)n(CC(N)=O)n1,0,8,0,7,0,15,0,0,0,0,0,0,0,0,0,0,0,0,0,6
COc1cc(Nc2nccc(N3CCC(NC(=O)C4COc5ccccc5O4)C3)n2)cc(OC)c1OC (stereo not drawn) [GSK1379761],0,0,38,19,58,44,0,2,10,0,22,0,2,6,0,0,0,0,0,0
O=c1cc(N2CCOCC2)nc2n(Cc3ccc(F)c(Cl)c3)ccn12 [GSK2297099],0,0,0,2,0,28,0,4,10,0,25,0,0,0,0,2,0,0,0,0
COc1ccc(CNC(=O)NC2CCN(c3ccnc(Nc4ccc(F)cc4)n3)C2)cc1 (stereo not drawn) [GSK1379706],0,23,15,0,71,30,12,2,0,0,0,0,0,3,2,24,2,0,0,4
COC(=O)c1c(-c2ccccc2)c2cc(C)ccc2c(=O)n1Cc1ccccc1,0,0,0,7,0,0,0,0,0,0,2,0,0,0,0,24,0,0,17,0
COc1cc2ncn(-c3cc(OCc4ccncc4Br)c(C(N)=O)s3)c2cc1OC [GW854278],87,0,7,4,0,2,0,65,20,1,17,11,0,0,20,0,0,8,37,0
Nc1ncnc2c1ncn2-c1ccc(Cl)cc1 [AH2635],0,0,14,0,27,8,0,0,0,0,0,0,0,12,0,10,0,0,0,3
